Compounds with a hit are over-represented: about 4.1% of the library has one in this group of screens.
ABHD5 PLIN5 PPI = inhibitors of human ABHD5-perilipin-5 interaction; Q00G26+Q8WTS1; Split G. princeps luciferase complementation, luminescence, 4 h; inhibition, % at 4 µM; actives 0.78% (n = 360,000);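 active = inhibition above the mean inhibition across every tested compound plus 3 SD, cut at about 22% in these data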
Target sequence (Q00G26 whole entry, looked up): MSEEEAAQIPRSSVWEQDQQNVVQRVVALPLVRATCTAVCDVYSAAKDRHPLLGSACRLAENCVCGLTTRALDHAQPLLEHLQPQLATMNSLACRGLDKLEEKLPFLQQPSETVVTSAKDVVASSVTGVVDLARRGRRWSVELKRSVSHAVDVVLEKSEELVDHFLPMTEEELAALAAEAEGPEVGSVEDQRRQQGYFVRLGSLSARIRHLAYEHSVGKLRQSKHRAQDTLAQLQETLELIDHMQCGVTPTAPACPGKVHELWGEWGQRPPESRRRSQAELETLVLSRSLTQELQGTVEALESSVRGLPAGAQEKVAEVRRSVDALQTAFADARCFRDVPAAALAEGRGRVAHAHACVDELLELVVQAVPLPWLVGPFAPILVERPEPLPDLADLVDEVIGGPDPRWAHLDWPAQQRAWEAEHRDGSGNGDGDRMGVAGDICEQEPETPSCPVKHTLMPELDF
Target sequence (Q8WTS1 whole entry, looked up): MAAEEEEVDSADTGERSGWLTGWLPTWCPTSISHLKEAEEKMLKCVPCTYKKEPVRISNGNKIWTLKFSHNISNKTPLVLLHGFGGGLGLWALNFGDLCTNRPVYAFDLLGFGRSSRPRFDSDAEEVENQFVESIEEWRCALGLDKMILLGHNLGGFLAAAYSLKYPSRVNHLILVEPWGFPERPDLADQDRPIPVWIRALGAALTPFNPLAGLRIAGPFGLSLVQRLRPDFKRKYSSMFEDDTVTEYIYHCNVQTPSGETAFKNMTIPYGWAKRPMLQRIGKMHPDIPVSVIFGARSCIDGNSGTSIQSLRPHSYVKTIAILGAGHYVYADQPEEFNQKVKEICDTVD
LEDGF integ inh = blocks HIV-1 LEDGF/p75-dependent DNA integration; TR-FRET IN-LEDGF/p75 DNA integration, Eu/Cy5; inhibition, % at 3.7 µM; actives 0.64% (n = 370,000); AID 743269;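 active = inhibition above the screen-wide mean plus 3 SD, cut at about 13% in these data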;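 also: signal is the Cy5 over europium emission ratio at 671 and 618 nm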
PRMT1 FP inh = PRMT1 (human) inhibition, primary screen; Q99873; inhibition, % at 2.79 µM; actives 1.3% (n = 370,000); recombinant PRMT1, activity-based probe fluorescence polarization; AID 652257;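 active = inhibition above about 21% made by adding two undisclosed values, limit read from the data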
rCAG binder = binds r(CAG) RNA repeats; inhibition, % at 3 µM; actives 1.3% (n = 370,000); r(CAG) RNA repeat, TO-PRO-1 dye displacement fluorescence;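 active = inhibition above the plate cutoff, the mean of all test compounds on that plate plus 3 SD, cut at about 35% in these data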;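 also: higher means more dye released from RNA so lower well fluorescence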
MBD2 DNA inh = blocks human MBD2 binding to methylated DNA | inhibition, % at 4.4 µM | TR-FRET, MBD2 binding to methylated oligonucleotide | Q9UBB5 | actives 0.31% (n = 370,000); in the data active = inhibition above about 13%
UHRF1 binding = human UHRF1 methylated DNA binding inhibitors | Q96T88 | UHRF1 binding to methylated oligo, TR-FRET | inhibition, % at 4.4 µM | actives 0.75% (n = 370,000) | AID 687016; in the data active = inhibition above about 21%;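 also: UHRF1 SRA domain binding a hemimethylated CpG hairpin DNA probe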
IN multimer act = HIV-1 integrase multimerization activation, counter-screen; shares compounds with LEDGF integ inh; TR-FRET HIV-1 integrase multimerization, biochemical; activation, % at 7.7 µM; actives 17% (n = 2,000); AID 1053131; in the data active = activation above about 8.9%
TRFRET interf = counter-screen for LEDGF/p75 integration inhibitors: TR-FRET optical interference. AID 1053135. inhibition, % at 7.7 µM. TR-FRET optical interference counterscreen, HIV-1 IN multimerization. shares compounds with LEDGF integ inh. 2,000 tested, under 10 active;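 active = inhibition above the mean over all tested compounds plus 3 SD, which no compound reached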
LEDGF integ conf = LEDGF/p75-dependent HIV-1 integration inhibition, confirmation; shares compounds with LEDGF integ inh; AID 1053136; inhibition, % at 3.7 µM; actives 36% (n = 2,000); TR-FRET LEDGF/p75-dependent HIV-1 integration, biochemical; in the data active = inhibition above about 14%
Each line names hits and unclear results; the compound was inactive in the other large screens (follow-up assays come after a bar, where shown).

CC1CCCCC1N(C(=O)c1cc(C2CC2)on1)C1CCCCC1 (centres undefined)	none (no result: ABHD5 PLIN5 PPI)
CC1(C)Cc2c(c(-c3ccco3)[nH]c(=O)c2C#N)CS1	LEDGF integ inh 18, PRMT1 FP inh 74 | IN multimer act inactive | TRFRET interf inactive | LEDGF integ conf 23
CC(C)(C)NC(=O)NC(=O)CSc1ccc(S(=O)(=O)N2CCCCC2)cn1	LEDGF integ inh 20 | IN multimer act inactive | TRFRET interf inactive | LEDGF integ conf inactive
Cc1ccc(NC(=O)CSc2ccc3nnc(CCNC(=O)c4ccccc4)n3n2)c(C)c1	LEDGF integ inh 43.4 | IN multimer act inactive | TRFRET interf inactive | LEDGF integ conf inactive
Cc1ccc([C@H]2C(C(=O)O)=CC[C@@H](c3cccc(C)c3)N2S(=O)(=O)c2ccc(C)cc2)cc1	none
O=C(CSc1nc2ccccc2s1)Nc1ccc(Cl)c(C(=O)O)c1	none
CC(C)C(NC(=O)[C@H](Cc1ccc(O)cc1)NC(=O)OC(C)(C)C)P(=O)(O)OC(Cc1ccccc1)C(=O)O (some centres undefined)	none (no result: ABHD5 PLIN5 PPI, rCAG binder)
O=C1c2nc3cc(-c4ccco4)[nH]n3c(=O)c2CN1C1CCCCC1	LEDGF integ inh 18, PRMT1 FP inh 23 | IN multimer act inactive | TRFRET interf inactive | LEDGF integ conf inactive
O=S(=O)(NCc1ccccn1)c1ccc2ccccc2c1	none
COC(=O)[C@]12C[C@H](CC(=O)NCC34CC5CC(CC(C5)C3)C4)C(=O)N(Cc3ccc4c(c3)OCO4)C1=C[C@H](C(C)(C)C)O[C@@H]2C	none (no result: ABHD5 PLIN5 PPI)
COc1ccc(C2C(C#N)=C(N)Oc3cc(N)ccc32)cc1 (centres undefined)	LEDGF integ inh 18 | IN multimer act inactive | TRFRET interf inactive | LEDGF integ conf inactive
COc1ccc(-c2ccc3c(n2)CCCN3S(=O)(=O)c2ccc(OC)cc2)cc1	none (no result: ABHD5 PLIN5 PPI)
Oc1ccc(-c2cn3c(n2)SCC3)cc1O	LEDGF integ inh 52 | IN multimer act 72 | TRFRET interf inactive | LEDGF integ conf 58
Cn1cc(Br)c(NS(=O)(=O)c2ccc(Cl)s2)n1	LEDGF integ inh 25 | IN multimer act inactive | TRFRET interf inactive | LEDGF integ conf inactive
C[C@@H]1[C@@H](O)C[C@]2(C[C@@H](O)c3ccccc3O2)O[C@H]1c1ccccc1	none (no result: ABHD5 PLIN5 PPI)
COc1cc(N(C(C)=O)c2ccc(O)c(C(=O)O)c2)c2ncccc2c1	LEDGF integ inh 16 | IN multimer act inactive | TRFRET interf inactive | LEDGF integ conf 26
Cc1cccc(NC(=O)CN2C(=O)/C(=C3\SC(=S)N(CC4CCCO4)C3=O)c3ccccc32)c1 (centres undefined)	none (no result: LEDGF integ inh, PRMT1 FP inh, rCAG binder, MBD2 DNA inh, UHRF1 binding)
Cc1cccc(N2C(=O)CS/C2=N\NC(=O)c2ccc(Br)cc2)c1C	LEDGF integ inh 16.2 | IN multimer act inactive | TRFRET interf inactive | LEDGF integ conf inactive
COc1cc(N)c2ncccc2c1Br	LEDGF integ inh 29 | IN multimer act inactive | TRFRET interf inactive | LEDGF integ conf inactive
Cc1[nH]c2ccccc2c1CC(=O)Nc1ccc(Nc2cccnc2)c(-c2ccc(OC(F)(F)F)cc2)c1	none (no result: ABHD5 PLIN5 PPI)
Cc1nn(-c2ccccc2)c(Cl)c1/C=C1\SC(=S)N(CCCCCC(=O)O)C1=O	none
COCC(=O)N1CCC(Oc2ccc(C(=O)N3CCCCCC3)cc2)CC1	LEDGF integ inh 28 | IN multimer act inactive | TRFRET interf inactive | LEDGF integ conf inactive
COc1cc(-n2c(N)c(C(=O)NCc3ccco3)c3nc4ccccc4nc32)cc(OC)c1OC	none
COC1=CC(=O)CC(C)C12Oc1cc(OC)cc(OC)c1C2=O (centres undefined)	none

Screening results: PubChem, The Scripps Research Institute Molecular Screening Center
